Only some compounds are listed: those with a hit (about 9.9% of all), similar ones and a draw of the others.
KB-V1 MDR tox: kills drug-selected multidrug resistant KB-V1 cells. KB-V1 MDR cells viability, CellTiter-Glo, 72 h. Potency, µM (series often up to 46.1 µM), usual class: cytotoxic. 400,000 compounds, 3.4% hits. AID 1347076; also: potency is read from the fitted curve at half-maximal effect; % is scaled to controls: 0 for no effect and ±100 for the full control effect; nearly all actives have a fitted effect of over 60% in size
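Cytotoxicity via CellTiter-Glo luminescence after 72 h compound exposure at 37 degrees C. Cells: drug-selected KB-V1 line, DMEM phenol-red free plus 10% FBS. Compounds tested at multiple concentrations; normalized data fitted to concentration-effect curves.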
IL1B secr inh: inhibitors of inflammasome signaling (IL-1 beta secretion) | activity change, % at 57.5 µM | THP-1 LPS/ATP IL-1B secretion, AlphaLISA, 16 h; active compounds read low | AID 743279 | 360,000 compounds, 4.7% hits; in the data active = activity change below about -50%; inconclusive = mostly about -30% to -49%; also: % is scaled to controls: 0 for no effect and ±100 for the full control effect
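Secreted IL-1B measured by AlphaLISA bead assay after 16 h compound exposure of THP-1 cells; compounds (final up to 57.5 uM) added 1 h before LPS (250 ng/mL) and ATP (1.25 mM) stimulation; lower signal means less secretion.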
KB-3-1 tox: kills parental KB-3-1 adenocarcinoma cells; KB-3-1 viability, CellTiter-Glo ATP luminescence, 72 h; Potency, µM (highest dose often 46.1 µM), most hits filed as cytotoxic; 400,000 compounds, 1.4% hits; also: potency is read from the fitted curve at half-maximal effect; % is scaled to controls: 0 for no effect and ±100 for the full control effect; nearly all actives have a fitted effect of over 60% in size
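72 h, 37 °C compound treatment of KB-3-1 parental cells; CellTiter-Glo added, 10 min, luminescence read. Data corrected against DMSO-only plates and normalized before curve fitting.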
MCF10A rerep: induces DNA re-replication in MCF 10a normal breast cells; AID 624296; MCF 10A DNA re-replication, Hoechst nuclear intensity, 48 h; Potency, µM (doses to about 46.1 µM), inactives show at the top dose activity, positive = re-replication, usual class: activators; 350,000 compounds, 2.9% hits; also: potency is read from the fitted curve at half-maximal effect; % of control where 0% means no effect; nearly all actives have a fitted effect of over 50% in size
SW480 rereplic: induces DNA re-replication in SW480 colon adenocarcinoma cells; Potency, µM (titrated, usually from 46.1 µM), for inactives: at the highest dose re-replication activation, usual class: activators; SW480 DNA re-replication, Hoechst DNA content imaging, 48 h; AID 624297; 340,000 compounds, 1.8% hits; also: potency is read from the fitted curve at half-maximal effect; % of control where 0% means no effect; nearly all actives have a fitted effect of over 55% in size
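Cells (250 per well) received 23 nL compound or DMSO by pin tool and were kept 48 hr at 37 C, 5% CO2. Nuclei were then stained with Hoechst for 40 min and scanned for DNA content.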
* hit, by the source's call; i = inactive; ? = inconclusive; nt = not tested or not shown. Unless noted, calls follow the shape of the dose curve; as a rule, active = well fitted curve in the direction sought with a large enough effect; inconclusive = small, poorly fitted or top-dose-only effect, or another doubt; inactive = no such curve, though single readings can be large; an effect the other way counts as inactive or inconclusive.

SMILES	KB-V1 MDR tox	IL1B secr inh	KB-3-1 tox	MCF10A rerep	SW480 rereplic
CCOCCCNC(=O)CN1C(=O)CCn2nc(-c3cccn3C)cc21	i	nt	i	nt	nt
O=C(CC1NCCNC1=O)Nc1ccc(F)c(Cl)c1 (stereo not drawn)	i	nt	i	nt	nt
COc1cccc(CNC(=O)c2ccc(NC(=O)N3CCCCc4ccccc43)cc2)c1OC	i	nt	i	nt	nt
O=C(CSc1ncnc2c1nnn2Cc1ccccc1F)NCC1CCCO1 (stereo not drawn)	i	-90.1*	i	?	0.4%
CCNC(=S)NNC(=O)c1cc(-c2ccccc2C)nc2ccccc12	16.4µM*	12.9	i	18.8%	-3.5%
Cc1cccc(N=Nc2cnc(N)s2)c1	i	-64.5*	i	-3.4%	2.1%
CSc1nc(N2CCN(Cc3ccc4c(c3)OCO4)CC2)c2ccccc2n1	i	27.7	?	?	3.8%
COc1cccc(COc2ccccc2C2Nc3ccc(Br)cc3C(=O)N2NC(=O)c2ccncc2)c1 (stereo not drawn)	8.2µM*	?	?	22.0%	?
O=C(CCC(=O)Nc1ccccc1Cl)NNC(=O)c1ccco1	i	0.0	i	-4.3%	nt
O=C(CCCCCNC(=O)N1CCn2c1nc1ccccc12)NCc1ccccc1	?	10.9	i	12.4%	-14.9%
O=S(=O)(c1ccccc1)[C@@]1(c2ccc(Br)cc2)C[C@@H]2ON=C(c3ccccc3)[C@@H]2C1	i	-20.8	?	-14.4%	-2.3%
Cc1ncc(COCc2ccccc2)c(CO)c1OCc1ccccc1	18.4µM*	-1.4	i	11.6%	-2.9%
CCCc1[nH]nc2c1C(c1cccc(OC(=O)c3ccco3)c1)C(C#N)=C(N)O2 (stereo not drawn)	i	-62.2*	i	?	?
CCc1cccc(NC(=O)CCCCCC2NC(=O)NC2C)c1 (stereo not drawn)	i	-109.3*	i	12.5%	-0.8%
COc1ccc(CC(=O)NCC(c2ccc(OC)cc2)N(C)C)cc1 (stereo not drawn)	i	-6.0	i	3.26µM*	?
COc1cccc(CCNS(=O)(=O)CCNC(=O)c2cccc(OC)c2)c1	i	-1.4	i	0.1%	4.0%
CCOC(=O)c1c(C)[nH]c(C)c1C(=O)COC(=O)c1c(OC)cccc1OC	i	7.2	i	7.5%	-8.4%
CCCN1CCc2c(sc3nc(SCC)n(-c4ccc(OC)cc4)c(=O)c23)C1	i	1.3	i	20.6µM*	12.4%
CC(C)CCNC(=S)Nc1ccc(Br)cc1	18.4µM*	-0.9	?	?	32.6%
Cc1sc2nc(-c3ccccn3)[nH]c(=O)c2c1-c1ccccc1	i	92.3	?	?	23.1µM*
O=C(O)Cn1nc(-c2ccccc2)ccc1=O	?	5.8	i	?	5.7%
Cc1ccc(S(=O)(=O)N2CCN(C(=O)C3CCCCC3)CC2)cc1	i	17.4	i	2.91µM*	?
COc1ccc(C)cc1NC(=O)C(=O)NCC(c1cccnc1)N1CCN(c2ccccc2F)CC1 (stereo not drawn)	i	nt	i	nt	nt
Cc1ccc2nc(N3CC(=O)Nc4ccccc43)nc(-c3ccccc3)c2c1	?	30.5	i	3.26µM*	18.4µM*
Cc1ccc(C)c(N2CCN(C(=O)c3cc4c(=O)n(Cc5cccnc5)ccc4nc3C)CC2)c1	i	nt	i	nt	nt
SMILES	KB-V1 MDR tox	IL1B secr inh	KB-3-1 tox	MCF10A rerep	SW480 rereplic
Nc1[nH]n2c(=O)cc(-c3ccccc3)nc2c1N=Nc1ccc(S(N)(=O)=O)cc1	i	-7.4	i	-6.8%	1.1%
Oc1ccc(F)c2cccnc12	i	-70.2*	i	?	?
Cn1cc([N+](=O)[O-])c(C(=O)Nc2cc(Oc3cccnc3)cc([N+](=O)[O-])c2)n1	?	-95.9*	?	9.2µM*	10.3µM*
N#CCCN1CCN(C(=S)c2ccc(-c3ccc(Cl)c(Cl)c3)o2)CC1	i	-53.4*	i	?	13.5%
COc1cc(NC(=O)c2ccccc2)c(OC)cc1NC(=O)CN1C(=O)NC2(CCCCC2C)C1=O (stereo not drawn)	?	0.0	i	10.6%	2.6%
CCc1cccc(C)c1NC(=S)NCc1ccc2[nH]c(C)cc2c1	i	-29.5	i	-1.2%	13µM*
Cc1cccc(C)c1NC(=O)C1C(c2ccc3c(c2)OCO3)=Nc2ccccc2N1C(=O)c1cccc(C(F)(F)F)c1 (stereo not drawn)	i	-57.0*	?	nt	nt
CCN(CC)c1ccc(/C=N/N2CCN(Cc3ccc(Cl)cc3)CC2)c(O)c1	i	18.6	i	14.6%	-7.3%
CCOC(=O)C1CCCN(C(=O)c2cc(-c3ccc(C)cc3)nc3ccccc23)C1 (stereo not drawn)	11.6µM*	36.4	i	?	-1.3%
COc1cc(OC)cc(-n2c(=O)c3sccc3n(Cc3ccc(F)cc3)c2=O)c1	i	nt	i	nt	nt
CN(C)CC/C=C1\c2cc(F)ccc2CSc2ccccc21	20.6µM*	-56.9*	i	9.3%	14.2%
Cc1ccc(C(c2nc3ccccc3[nH]2)n2c(-c3ccccc3)nc3ccccc32)cc1 (stereo not drawn)	i	-6.3	i	nt	nt
CNS(=O)(=O)c1ccc(N2CCCC2)c([N+](=O)[O-])c1	i	-10.9	i	1.3%	-19.9%
Cc1ccc(Nc2nc(N)c([N+](=O)[O-])c(NCCO)n2)cc1C	?	13.7	?	17.4%	-0.2%
O=C(CCc1ccccc1)N/N=C/c1cc(Br)ccc1O	?	19.6	i	?	?
CCn1c(SCC(=O)Nc2cccc(OC)c2)nnc1-c1ccc(Cl)cc1	11.6µM*	-6.5	?	8.7%	-2.7%
CCCn1c(NCc2cccc(OC)c2O)nc2ccccc21	8.2µM*	-27.2	i	-0.6%	2.0%
CC(C)OC(=O)c1cc(NC(=S)Nc2ccc([N+](=O)[O-])cc2)cc(C(=O)OC(C)C)c1	?	-101.5*	?	?	?
Cn1c(SCC(=O)N2CCOCC2)nc2c(c1=O)SCC2	i	-12.3	i	1.7%	-5.0%
COCc1cc(C)nc(SCC(=O)Nc2ccc3c(c2)OCCO3)c1C#N	i	-17.7	i	?	3.4%
CCOC(=O)c1ccc(OCC(=O)c2ccc(O)cc2O)cc1	i	20.0	i	20.4%	-7.1%
O=[N+]([O-])c1c(Nc2cccc(O)c2)cc(Cl)c2nonc12	?	-95.8*	18.4µM*	?	?
O=C(N/N=C/C(Cl)=C/c1ccc([N+](=O)[O-])cc1)C(=O)Nc1ccc(C(=O)O)cc1	i	-52.1*	i	?	?
O=C(COc1ccccc1)NCC(c1ccco1)N1CCN(c2ccccc2F)CC1 (stereo not drawn)	14.6µM*	-13.7	?	81.9%	?
CC(C)n1cnnc1SCC(=O)NNC(=O)COc1ccc(Cl)cc1	i	5.6	i	-1.1%	-4.2%

Bioassay records (PubChem)
